Test results as given in PubChem BioAssay.
Several values for one entry are separate records, joined by “and”; a condition that tells them apart may be missing. Identical values can stand only once. Activity calls are given as the source filed them. Unless noted, the rule behind the calls is not given here.

Columns and labels:
[1] = circadian clock period modulators, cell-based, LOPAC library, luminescence reporter (AID 2774); details: circadian reporter cells, at 7 µM, actives lie on both sides;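 note: values are relative to mean of DMSO wells on each plate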
[2] = system: Hepatitis C virus NS3 helicase; assay: HCV NS3 helicase inhibitors, primary screen, biochemical, fluorescence polarization, LOPAC1280 library (AID 687035; in the data active = inhibition above about 37%); details: Purified HCV NS3 helicase, Cy5-dT15 ssDNA binding fluorescence polarization; stronger effect = higher value; concentration not given here
[3] = Cy5 fluorescence quenching or enhancement artefacts, artefact control for HCV NS3 helicase inhibitor project, biochemical, LOPAC1280 (AID 687037); details: Cy5-DNA-NS3h complex fluorescence interference counterscreen
[4] = sensitizers of A549 cells to miR-34 induction, primary screen, imaging, A549 dox-inducible miR-34, nuclei and caspase counts (AID 1347080;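 active = compounds whose cell count with miR-34 switched on is under 0.7 times the count with it off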); details: A549 miR-34 inducible, Hoechst nuclei count, 48 h
[5] = phospholipid biosynthesis inhibitors in animal cells, primary screen, cell-based, LOPAC library, screen 4 (AID 1347384); details: phospholipid biosynthesis inhibition screen, at 10 µM
[6] = viability rescue of complex I mutant cybrids, primary screen, cell-based, galactose medium, ATP luminescence (AID 1645843;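 active = z-score of at least 1.8 in each of two replicates, scored against plate mean and spread of sample wells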;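 note: positive z means more ATP and so rescue of galactose-driven cybrid death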); details: complex I mutant cybrid cells, 72 h, stronger effect = higher value
[7] = hESC survival regulators, cell-based (AID 493140); details: human embryonic stem cell survival screen; stronger effect = higher value;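 note: cells exposed to compounds for four days before counting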
[8] = inhibitors of Cryptococcus chitosan production, flow cytometry, Cibacron Brilliant Red staining (AID 1347148); details: Cryptococcus neoformans chitosan, stronger effect = lower value; at 10 µM unless noted;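 note: compound exposure lasted three days at 37 degrees C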
[9] = survival rescue of mitochondrial mutant cells in low glucose, primary screen, MELAS cybrids, Rieske KO mouse fibroblasts, CellTiter-Glo (AID 1508586;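 active = mean z-score across replicates of 1.96 or higher in either the MELAS or the Rieske mutant cell line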;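 note: z relative to plate mean and SD of compound and empty wells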)
[10] = measured here: relative caspase fold change +Dox/-Dox
[11] = measured here: total cells with miR-34 induction, stronger effect = lower value
[12] = measured here: total cells without miR-34 induction

Compound | period change [1] | inhibition [2] | fluorescence ratio (interference) [3] | fold change ([4]; stronger effect = lower value) | fold change [4, 10] | cell count [4, 11] | cell count [4, 12] | outcome [5] | z-score [6] | survival [7] | fold fluorescence [8] | z-score ([9]; MELAS cybrid survival, CellTiter-Glo 48 h, stronger effect = higher value) | z-score ([9]; Rieske KO mouse fibroblast survival, CellTiter-Glo 72 h) | fold change ([4]; stronger effect = lower value, cell number ratio, induced over uninduced)
C=CCN1C[C@@H](C)N([C@H](c2ccc(C(=O)N(CC)CC)cc2)c2cccc(OC)c2)C[C@@H]1C | 0 h (inactive) | -3% (inactive) | 1 (inactive) | 1.1 (inactive) | 1.18 | 8780 | 7950 | inactive | -0.39 (inactive) |  |  |  |  | 
CC(C)(C)OC(=O)NC1[C@H]2CNC[C@@H]12 (stereo not given in full) |  |  |  | 1.05 (inactive) | 1.39 | 11400 | 10800 | inactive | 0.37 (inactive) |  |  |  |  | 
c1ccc2cc(CC3=NCCN3)ccc2c1 | 0.04 h (inactive) | -3% (inactive) | 1 (inactive) | 1.06 (inactive) | 1.69 | 11100 | 10500 | inactive | 0.28 (inactive) |  |  |  |  | 
COc1ccc2c(c1)C13CCCCC1C(C2)N(C)CC3 (stereo not given) | 0 h (inactive) | -1% (inactive) | 1.1 (inactive) | 1.04 (inactive) | 1.15 | 10100 | 9710 | inactive | -0.635 (inactive) |  |  |  |  | 
CCCCC[C@@H](/C=C/C=C\C/C=C\C/C=C\CCCC(=O)O)OO |  |  |  | 0.973 (inactive) | 0.92 | 5790 | 5950 |  |  | 120 (inactive) | 5.13 [at 1 µM] (inactive) |  |  | 
CCCCC/C=C\C/C=C\C/C=C\CCCCCCC(=O)NCCO |  |  |  | 0.972 (inactive) and 1.13 (inactive) | 1.55 and 0.675 | 5830 and 6550 | 5990 and 5800 |  |  | 87.2 (inactive) | 5.22 (inactive) |  |  | 
CC(N)c1cccc(Cl)c1Cl (stereo not given) | 0.03 h (inactive) | -2% (inactive) | 1 (inactive) | 1.05 (inactive) | 0.961 | 10200 | 9670 | inactive | 0.12 (inactive) |  |  |  |  | 
N#CC(C#N)=Cc1ccc(O)cc1 |  |  |  | 1.08 (inactive) | 1.22 | 5450 | 5070 |  |  | 59.8 (inactive) | 5.71 [at 293.8 µM] (inactive) |  |  | 
CCCCC/C=C\C[C@@H](/C=C/C=C\C/C=C\CCCC(=O)O)OO |  |  |  | 0.888 (inactive) | 1.25 | 5520 | 6220 |  |  | 111 (inactive) | 6.04 [at 1 µM] (inactive) |  |  | 
CCCCC[C@@H](/C=C/C=C\CCCCCCCC(=O)O)OO |  |  |  | 0.981 (inactive) | 1.1 | 5710 | 5820 |  |  | 94.8 (inactive) | 6.27 [at 1 µM] (inactive) |  |  | 
C[C@@H]1O[C@@H](O[C@H]2C[C@@H](O)[C@]3(CO)[C@@H]4C(CC[C@]3(O)C2)[C@@]2(O)CC[C@H](C3COC(=O)C3)[C@@]2(C)C[C@H]4O)[C@H](O)[C@H](O)[C@H]1O (stereo not given in full) | -0.47 h (inactive) | -1% (inactive) | 1 (inactive) | 0.861 (inactive) | 1.72 | 370 | 430 | inactive | -0.995 (inactive) |  |  |  |  | 
NC1CC1c1ccccc1 (stereo not given) | 0.03 h (inactive) | -1% (inactive) | 1 (inactive) | 0.977 (inactive) and 0.888 (inactive) | 1.3 and 1.48 | 10200 and 8220 | 10400 and 9270 | inactive | 0.355 (inactive) |  |  | -0.158 (inactive) | -0.299 | 
O=C(NC1CN2CCC1CC2)c1cc2ccoc2cn1 (stereo not given) |  |  |  | 0.991 (inactive) | 1.41 | 10200 | 10300 | inactive | 0.38 (inactive) |  |  |  |  | 
N[C@@]1(C(=O)O)CC[C@@H](C(=O)O)C1 | -0.105 h (inactive) | -5% (inactive) | 1 (inactive) | 1.04 (inactive) | 2.1 | 10500 | 10000 | inactive | 0.225 (inactive) |  |  |  |  | 
N#CC(C#N)=NNc1ccc(OC(F)(F)F)cc1 |  |  |  | 1.05 (inactive) | 0.834 | 1180 | 1130 |  |  |  | 9.07 [at 196.7 µM] (inactive) |  |  | 
NC(CP(=O)(O)O)C(=O)O (stereo not given) | -0.025 h (inactive) | -2% (inactive) | 1 (inactive) | 1.01 (inactive) | 2.04 | 10500 | 10400 | inactive | 0.29 (inactive) |  |  |  |  | 
CCCCC/C=C\C/C=C\C/C=C\C/C=C\CCCCCC(=O)NCCO |  |  |  | 1.02 (inactive) and 1.04 (inactive) | 1.64 and 1.22 | 5810 and 5940 | 5700 and 5690 |  |  | 86.3 (inactive) | 5.48 (inactive) |  |  | 
CCCCC/C=C\C/C=C\C/C=C\C=C\[C@H](CCCC(=O)O)OO |  |  |  | 0.99 (inactive) | 1.08 | 5950 | 6010 |  |  | 114 (inactive) | 5.34 [at 1 µM] (inactive) |  |  | 
CO/C1=C\C(C)=C\[C@@H](C)[C@@H](O)[C@@H](C)C/C(C)=C/C=C/[C@H](OC)[C@@H]([C@@H](C)[C@@H](O)[C@H](C)[C@@]2(O)C[C@@H](O)[C@H](C)[C@@H](C(C)C)O2)OC1=O |  |  |  |  | 1.29 | 2990 | 2860 |  |  |  | 11.4 [at 8 µM] (inactive) |  |  | 1.05 (inactive)
CCCCCC1OC1C/C=C\CCCCCCCC(=O)O (stereo not given) |  |  |  | 0.986 (inactive) | 1.2 | 5980 | 6070 |  |  | 100 (inactive) | 4.22 [at 1 µM] (inactive) |  |  | 
Oc1ccc2c3c1O[C@H]1c4[nH]c5ccccc5c4C[C@@]4(O)C(C2)N(CC2CC2)CCC314 (stereo not given in full) | 0.005 h (inactive) | -4% (inactive) | 1 (inactive) | 1.01 (inactive) | 1.69 | 8190 | 8080 | inactive | -0.835 (inactive) |  |  |  |  | 
CN1CCC[C@@H]1Cc1c[nH]c2ccc(Nc3ncccc3[N+](=O)[O-])cc12 |  |  |  | 1.01 (inactive) | 1.84 | 7590 | 7510 | inactive | -0.89 (inactive) |  |  |  |  | 
CCNC(=O)[C@H]1O[C@@H](n2cnc3c(N)ncnc32)C(O)[C@H]1O (stereo not given in full) | -0.025 h (inactive) | 0% (inactive) | 1 (inactive) | 1.03 (inactive) | 1.36 | 9250 | 8960 | inactive | 0.625 (inactive) |  |  |  |  | 
O=C1/C(=C/c2ccccc2)C[C@@]2(O)[C@H]3Cc4ccc(O)c5c4[C@@]2(CCN3CC2CC2)[C@H]1O5 |  | -4% (inactive) | 1 (inactive) | 1.23 (inactive) | 1.39 | 588 | 478 | inactive | -1 (inactive) |  |  |  |  | 
C[C@]12Cc3cn4c(nc3C=C1CCC1C2CC[C@@]2(C)[C@H]1CC[C@@]2(O)C#N)nc1ccccc14 (stereo not given in full) | 0.285 h (inactive) | 0% (inactive) | 1 (inactive) | 1.02 (inactive) | 0.934 | 1380 | 1350 | inactive | -0.25 (inactive) |  |  |  |  | 
C=CCN1CC[C@]23CCCCC2[C@H]1Cc1ccc(O)cc13 (stereo not given in full) | 0.175 h (inactive) | -4% (inactive) | 1 (inactive) | 1.09 (inactive) | 0.636 | 10900 | 10000 | inactive | -0.095 (inactive) |  |  |  |  | 
CCCCC/C=C\C/C=C\C/C=C\C/C=C\CCCC(N)=O |  |  |  | 1.05 (inactive) and 1.02 (inactive) | 1.34 and 1.46 | 6020 and 5980 | 5750 and 5890 |  |  | 110 (inactive) | 4.13 (inactive) |  |  | 
CCCCC/C=C\C=C\[C@H](CCCCCCCC(=O)O)OO |  |  |  | 0.93 (inactive) | 1.23 | 5880 | 6320 |  |  | 87.6 (inactive) | 5.11 [at 1 µM] (inactive) |  |  | 
N#CC(=Cc1ccc(O)c(O)c1)C(N)=S | -0.06 h (inactive) | 3% (inactive) | 0.9 (inactive) | 0.981 (inactive) | 1.34 | 9410 | 9590 | inactive | -0.465 (inactive) |  |  |  |  | 
